A selection: hits, their analogues and other compounds. The true share with any hit is near 6.8%.
C diff growth: inhibitors of Clostridium difficile growth | AID 1259249 | Clostridium difficile clinical isolate growth, OD600, 24 h; active compounds read low | actives 0.25% (n = 86,000) | growth activity, negative = inhibition, % at 16 µg/mL (by protocol);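 active = mean growth activity at or below -80% and every replicate also at or below -80%; inconclusive = mean at or below -80% but some replicate above -80%; inactive = mean growth activity above -80%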;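 note: 0% = DMSO wells and -100% = levofloxacin 16 µg/mL wells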
Pf Dd2 growth: inhibitors of Plasmodium falciparum Dd2 growth; actives 2.3% (n = 94,000); P. falciparum Dd2 growth, SYBR Green, 72 h; active compounds read low; activity change, % at 10 µM; in the data active = activity change below about -80%; inconclusive = no clear call, values can overlap the other calls
T cruzi growth-1: blocks T. cruzi growth in NIH3T3 culture | AID 624255 | actives 5.9% (n = 77,000) | inhibition, % at 8.34 µM | T. cruzi beta-gal in NIH3T3, GalScreen luminescence, 90 h;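 active = mean inhibition above about 93%, with at least 55% of replicates each passing it, limit read from the data, passing the limit was not always enough; inconclusive = only one of those two conditions holds; inactive = neither condition holds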
T cruzi growth-2: inhibitors of T. cruzi proliferation; shares compounds with T cruzi growth-1; T. cruzi beta-gal in NIH3T3, GalScreen luminescence, 90 h; inhibition, % at 8.35 µM; actives 72% (n = 5,600);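 active = mean replicate inhibition above about 95% and at least 55% of replicates individually reaching it, limit read from the data; inconclusive = only one of the two criteria is met; inactive = neither criterion is met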
T cruzi growth-3: blocks T. cruzi growth in NIH3T3 host cells | shares compounds with T cruzi growth-1 | T. cruzi beta-gal in NIH3T3, GalScreen luminescence, 90 h | inhibition, % at 2.09 µM | actives 21% (n = 5,600) | AID 651740;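 active = mean inhibition above about 95%, with at least 55% of replicates also reaching it, limit read from the data; inconclusive = meets just one of the two conditions; inactive = meets neither condition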;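 note: plate controls were neutral control median for no effect and positive control median for full effect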
3T3 cytotox: cytotoxicity in mouse NIH/3T3 fibroblasts. shares compounds with T cruzi growth-1. NIH/3T3 viability, CellTiter-Glo ATP luminescence, 90 h. cytotoxicity (signal decrease), % at 8.35 µM. actives 14% (n = 5,600);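 active = mean signal decrease across replicates above about 35% based on untreated-well scatter, with enough replicates individually passing, limit read from the data; inconclusive = no rule stated though some were filed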;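 note: 0% = median of neutral control wells and 100% = median of positive control wells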
NIH3T3 tox 2: cytotoxicity in mouse NIH/3T3 fibroblasts | shares compounds with T cruzi growth-1 | NIH/3T3 viability, CellTiter-Glo ATP luminescence, 90 h | inhibition, % at 24.9 µM | actives 56% (n = 5,600);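 active = mean loss of cell viability signal at or above a set limit, and enough replicates individually reaching it; inconclusive = meets only the mean limit or only the replicate share; inactive = meets neither condition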;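 note: 0% = median of neutral control wells and 100% = median of positive control wells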
Numbers without * were called inactive; ? = inconclusive; . = no result given.

SMILES	C diff growth	Pf Dd2 growth	T cruzi growth-1	T cruzi growth-2	T cruzi growth-3	3T3 cytotox	NIH3T3 tox 2
C[C@H](CO)N1C[C@H](C)[C@@H](CN(C)C(=O)c2ccccc2F)Oc2cc(C#CCN(C)C)ccc2S1(=O)=O	-3	-34	81	.	.	.	.
O=C(C[C@H]1C[C@H]2c3cc(NS(=O)(=O)c4ccc(F)cc4)ccc3O[C@H]2[C@H](CO)O1)N1CCCCC1	-3	-14	.	.	.	.	.
COc1ccccc1CNC(=O)C[C@@H]1C[C@@H]2c3cc(NC(=O)Nc4ccc(C(F)(F)F)cc4)ccc3O[C@@H]2[C@H](CO)O1	6	-24	125*	111*	66	4	27
N#C[C@H]1[C@@H](c2ccc(C#CC3(O)CCCC3)cc2)[C@@H](CO)N1C(=O)C1CCCCC1	0	18	93	.	.	.	.
C[C@@H]1CN([C@@H](C)CO)C(=O)c2cc(NC(=O)Nc3cccc4ccccc34)ccc2O[C@H]1CN(C)C(=O)NC1CCCCC1	-11	-12	57	.	.	.	.
C[C@H](CO)N1C[C@H](C)[C@H](CN(C)CC2CCCCC2)OCCCC[C@H](C)Oc2ccc(NC(=O)Nc3ccc(C(F)(F)F)cc3)cc2C1=O	-82*	-78	95*	91	106*	120*	105*
C/C=C/c1ccccc1[C@@H]1[C@H](C#N)N(C(=O)Cc2ccccn2)[C@H]1CO	-4	-4	.	.	.	.	.
C[C@@H]1CN([C@H](C)CO)S(=O)(=O)c2ccc(C#CC3CCCC3)cc2O[C@H]1CN(C)C(=O)Cc1ccncc1	-3	-69	120*	101*	62	-4	99*
COc1ccc(S(=O)(=O)N2CCCCN3[C@H](CO)[C@H](c4ccc(C#CC(C)C)cc4)[C@@H]3C2)cc1	6	9	81	.	.	.	.
O=C(Cc1ccccn1)NCC[C@@H]1CC[C@H](NC(=O)Nc2ccc(F)cc2)[C@H](CO)O1	5	15	-20	.	.	.	.
COc1cccc(C#Cc2ccc([C@@H]3[C@@H](C#N)N(C(=O)C4CCCC4)[C@H]3CO)cc2)c1	36	-70	.	.	.	.	.
C[C@@H]1CCCCO[C@@H](CN(C)C(=O)C2CCCCC2)[C@@H](C)CN([C@@H](C)CO)C(=O)c2cc(NC(=O)CCC(F)(F)F)ccc2O1	1	-54	13	.	.	.	.
C[C@@H]1CN([C@@H](C)CO)S(=O)(=O)c2ccc(C#CCC3CCCC3)cc2O[C@@H]1CN(C)C(=O)c1ccccn1	-1	-60	77	.	.	.	.
CC(C)C#Cc1ccc2c(c1)O[C@@H](CN(C)C(=O)c1cccc(F)c1)[C@H](C)CN([C@H](C)CO)S2(=O)=O	22	-70	103*	103*	38	56*	63*
C/C=C/c1ccc2c(c1)O[C@H](CN(C)C)[C@@H](C)CN([C@@H](C)CO)S2(=O)=O	1	-11	.	.	.	.	.
COCC(=O)N1C[C@@H](C)[C@H](OC)CN(C)C(=O)c2ccc(NC(=O)NC(C)C)cc2OC[C@@H]1C	1	14	11	.	.	.	.
CS(=O)(=O)N1[C@H](C#N)[C@@H](c2ccc(C#CC3CCCCC3)cc2)[C@H]1CO	-10	-5	79	.	.	.	.
C[C@@H]1CN([C@H](C)CO)C(=O)Cc2cc(NC(=O)Cc3ccccc3)ccc2O[C@@H]1CN(C)CC1CC1	0	-3	17	.	.	.	.
CO[C@@H]1CN(C)C(=O)c2cc(NS(=O)(=O)c3cccc(F)c3)ccc2OC[C@H](C)N(Cc2cc(F)ccc2F)C[C@H]1C	11	-32	86	.	.	.	.
C[C@H](CO)N1C[C@H](C)[C@@H](CN(C)Cc2ccc(Cl)c(Cl)c2)Oc2c(NC(=O)c3ccncc3)cccc2C1=O	15	-8	89	.	.	.	.
C[C@H](CO)N1C[C@H](C)[C@H](CN(C)S(=O)(=O)c2ccccc2)OCCCC[C@H](C)Oc2ccc(NS(=O)(=O)c3ccc(Cl)cc3)cc2C1=O	-9	-33	118*	104*	88	-18	-5
C[C@@H]1CCCCO[C@H](CN(C)C(=O)Nc2ccc(C(F)(F)F)cc2)[C@@H](C)CN([C@@H](C)CO)C(=O)c2cc(NC(=O)Cc3ccccc3)ccc2O1	-2	-89*	?	101*	114*	2	?
CCCN1[C@@H]2c3ccc(-c4cccc(F)c4)c(=O)n3C[C@@H]2[C@@H](CO)[C@@H]1C(=O)N[C@@H](C)c1ccccc1	14	.	94	.	.	.	.
Cn1cnc(S(=O)(=O)N2CCCCN3[C@H](CO)[C@@H](c4ccc(-c5cccc(F)c5)cc4)[C@@H]3C2)c1	-9	41	103*	104*	1	22	64*
C[C@@H]1CN([C@@H](C)CO)C(=O)c2cc(NC(=O)Nc3ccc(F)cc3)ccc2O[C@@H]1CN(C)Cc1ccc(-c2ccccc2)cc1	77	-2	94*	96*	87	57*	102*
SMILES	C diff growth	Pf Dd2 growth	T cruzi growth-1	T cruzi growth-2	T cruzi growth-3	3T3 cytotox	NIH3T3 tox 2
COc1ccc(CN2C[C@@H](C)[C@H](OC)CN(C)C(=O)c3cc(NC(=O)c4nc5ccccc5s4)ccc3OC[C@@H]2C)cc1	.	-71	.	.	.	.	.
C[C@H]1CN([C@@H](C)CO)C(=O)Cc2cc(NS(=O)(=O)c3cn(C)cn3)ccc2O[C@@H]1CN(C)Cc1ccc(C(=O)O)cc1	-3	28	20	.	.	.	.
COc1ccc2c3c(n(C)c2c1)[C@H](CO)N(C(C)=O)CC31CCN(C(=O)Nc2ccc(F)cc2)CC1	.	13	.	.	.	.	.
C[C@@H]1CCCCO[C@@H](CN(C)Cc2ccc(C(F)(F)F)cc2)[C@@H](C)CN([C@@H](C)CO)C(=O)c2cc(NS(=O)(=O)c3cccs3)ccc2O1	0	-32	93	.	.	.	.
COc1cccc(-c2ccc3c(c2)O[C@H](CN(C)C(=O)C2CCCCC2)[C@H](C)CN([C@@H](C)CO)S3(=O)=O)c1	1	-3	117*	103*	88	23	89*
CNC[C@@H]1OCCCC[C@@H](C)Oc2ccc(NC(=O)Nc3ccc4c(c3)OCO4)cc2C(=O)N([C@H](C)CO)C[C@@H]1C	10	25	95*	18	3	9	18
C[C@@H]1CCCCO[C@@H](CN(C)C(=O)Nc2ccc(F)cc2)[C@@H](C)CN([C@@H](C)CO)C(=O)c2cc(NC(=O)Nc3cccc4ccccc34)ccc2O1	0	-77	89	.	.	.	.

Screening results deposited in PubChem by Broad Institute.
